These results are taken from PubChem BioAssay (NCATS).

Records with an inconclusive call do not appear. Entries that show only a call come without a potency. Active and inactive are the calls of the source. Calls follow the shape of the dose curve; as a rule, active = well fitted cell-killing curve with a large enough effect; inconclusive = small, poorly fitted or top-dose-only effect; inactive = flat fitted curve, though single readings scatter.
Potency is read from the fitted curve at half-maximal effect.

The assay in a line: qHTS of pediatric cancer cell lines to identify multiple opportunities for drug repurposing: Confirmatory screen for SK-N-SH cells (AID 1347129).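 Also: cells exposed to compound for 48 h before viability read; nearly all actives have a fitted effect of over 60% in size.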 The conditions noted are these: SK-N-SH neuroblastoma cell viability; series mostly up to 46.1 µM. An outline of the steps: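 Cells (500-1,000/well) rested 5 h, then received compounds for 48 h; metabolically active cells were measured by CellTiter-Glo luminescence. Final concentrations spanned up to 46 µM (MIPE, 11-point) or 0.59 nM-46 µM (NPC, 8-point) in primary screens, 11-point in follow-ups.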
Consider `NC1=N[C@@]2(c3cc(NC(=O)c4ccc(F)cn4)ccc3F)COC[C@@H]2CS1`, for which the Potency entry was “inactive”. `O=C(O)CCC1CCC(c2cc(F)ccc2F)(S(=O)(=O)c2ccc(Cl)cc2)CC1` (centres undefined): the Potency result is “inactive”. Under `CC[C@]1(O)C[C@@H]2CN(CCc3c([nH]c4ccccc34)[C@@](C(=O)OC)(c3cc4c(cc3OC)N(C)[C@H]3[C@@](O)(C(=O)OC)[C@H](OC(C)=O)[C@]5(CC)C=CCN6CC[C@]43[C@@H]65)C2)C1` stands 0.148 µM (active); under `COc1cc(N2CCC(N3CCN(C)CC3)CC2)ccc1Nc1ncc(Cl)c(Nc2ccccc2S(=O)(=O)C(C)C)n1`, 0.833 µM (active). Take `O=C(NCc1ccncc1)C12C[C@H]3C[C@@H](C1)CC(c1ccc(Cl)cc1)(C3)C2`: the Potency entry was “inactive”. With `O=C1C(Cl)=C(NCCN2CCOCC2)C(=O)c2ncccc21` the figure was 7.43 µM (active); with `Oc1ccc(C2CCN(c3ccnc4ccccc34)CC2)cc1O`, 20.9 µM (active). Regarding `OC[C@H]1O[C@@H](n2cnc3c2NC=NC[C@@H]3O)C[C@H]1O`, the Potency result is “inactive”. Consider `O=C(Nc1cccc(Br)c1)c1cccc(S(=O)(=O)N2CCCCCC2)c1`, for which the Potency result is “inactive”. As for `CC(=O)Nc1ccc([C@H](C)C(=O)Nc2ncc(C(C)C)s2)cc1`, the Potency is 6.62 µM (active). Take `O=c1cc(-c2ccc(O)cc2)oc2cc(O)cc(O)c12`: the Potency entry is “inactive”. Turning to `CC(=O)Oc1cc2c(s1)CCN(C(C(=O)C1CC1)c1ccccc1F)C2` (centres undefined), the Potency entry is “inactive”. Under `CCc1ccc(OCc2ccccc2C(=O)Nc2ccc3nc(C)cc(N)c3c2)cc1` stands 8.33 µM (active); under `N[C@@]1(C(=O)O)CS(=O)(=O)[C@H]2[C@H](C(=O)O)[C@H]21`, “inactive”.
